Here are results for 30 compounds from PubChem BioAssay (NCATS).

Assay [1] can be described thus: qHTS for Inhibitors of the Functional Ribonucleoprotein Complex (vRNP) of Lassa (LASV) Arenavirus: LASV Primary Screen - GLuc reporter signal (AID 1347082; calls by dose curve; tested in HEK293 reporter line; note: nearly all actives have a fitted effect of over 60% in size; for activity change, negative = inhibition: series mostly up to about 57 µM). In general terms: In qHTS, concentration-response curves come from the screen itself.
A short description of assay [2]: qHTS for Inhibitors of the Functional Ribonucleoprotein Complex (vRNP) of Lassa (LASV) Arenavirus: Viability assay - alamar blue signal for LASV Primary Screen (AID 1347083; calls by dose curve; tested in HEK293 reporter line; note: nearly all actives have a fitted effect of over 80% in size; for activity change, negative = reduced viability: series mostly up to about 57 µM).
A short description of assay [3]: qHTS for Inhibitors of the Functional Ribonucleoprotein Complex (vRNP) of Lymphocytic Choriomeningitis Arenaviruses (LCMV): Viability assay - alamar blue signal for LCMV Primary Screen (AID 1347085; calls by dose curve; tested in HEK293 reporter line; note: nearly all actives have a fitted effect of over 80% in size; for activity change, negative = lower viability: series mostly up to about 57 µM).
The target in assay [4] is Nucleoprotein (Lymphocytic choriomeningitis virus (strain Armstrong)) (UniProt P09992). The experiment in a line: qHTS for Inhibitors of the Functional Ribonucleoprotein Complex (vRNP) of Lymphocytic Choriomeningitis Arenaviruses (LCMV): LCMV Primary Screen - GLuc reporter signal (AID 1347086). For activity change, negative = inhibition: series mostly up to about 57 µM. Note: nearly all actives have a fitted effect of over 70% in size.

Records with an inconclusive call do not appear. Values without a mark were called inactive. Activity calls are given as the source filed them. Unless noted, calls come from the whole dose curve.
% is set by controls: 0 for no effect and ±100 for the full control effect; potency is the fitted concentration of half-maximal effect.

Chain of Nucleoprotein (Lymphocytic choriomeningitis virus (strain Armstrong)) (P09992 whole entry, looked up): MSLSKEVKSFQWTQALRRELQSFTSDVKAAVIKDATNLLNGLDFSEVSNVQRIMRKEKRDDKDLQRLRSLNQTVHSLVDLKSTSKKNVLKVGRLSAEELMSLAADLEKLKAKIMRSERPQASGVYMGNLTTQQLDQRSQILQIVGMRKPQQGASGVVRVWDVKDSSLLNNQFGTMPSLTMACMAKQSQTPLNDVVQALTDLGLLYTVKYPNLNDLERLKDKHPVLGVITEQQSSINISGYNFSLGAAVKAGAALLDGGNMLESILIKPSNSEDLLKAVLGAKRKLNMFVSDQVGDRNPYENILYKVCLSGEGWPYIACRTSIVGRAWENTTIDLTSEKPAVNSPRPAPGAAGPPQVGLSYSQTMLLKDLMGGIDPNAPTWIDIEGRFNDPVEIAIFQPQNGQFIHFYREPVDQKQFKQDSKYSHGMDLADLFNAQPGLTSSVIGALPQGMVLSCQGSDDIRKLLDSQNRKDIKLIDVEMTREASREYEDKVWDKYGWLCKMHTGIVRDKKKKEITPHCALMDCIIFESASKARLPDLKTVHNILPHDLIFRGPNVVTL

`Cc1cc2c(c(CO)c1CCO)C(=O)[C@@H](C)[C@@H]2O`: the Potency entry in assay [1], in assay [2], in assay [3] and in assay [4] was “inactive” in each case.
Consider `CC[C@@H](C)[C@@H](O)[C@H](C)C(=O)[C@H](C)/C=C(\C)C[C@H](C)[C@@H]1OC(=O)[C@H]1CC`, for which the Potency result in assay [1], in assay [2], in assay [3] and in assay [4] was “inactive” throughout.
For `C/C(=C\COc1c2ccoc2cc2oc(=O)ccc12)CCC(O)C(C)(C)O` (stereo not given), the Potency entry in assay [1], in assay [2], in assay [3] and in assay [4] was “inactive” each time.
`COC(=O)[C@@H]1CC2=CC(=O)CC[C@]2(C)[C@@]23O[C@@H]2C[C@@]2(C)[C@H](CC[C@@]24CCC(=O)O4)[C@@H]13`: the Potency result in assay [1], in assay [2], in assay [3] and in assay [4] was “inactive” in each case.
Consider `O=C(O)c1ccco1`, for which the Potency entry in assay [1], in assay [2], in assay [3] and in assay [4] was “inactive” in each case.
Take `CC(CCC(=O)O)C1CCC2C3CC(O)C4CC(O)CC[C@]4(C)C3CCC12C` (stereo not given in full): the Potency result in assay [1], in assay [2], in assay [3] and in assay [4] was “inactive” in each case.
Take `CCCCCCCCCCCCCC`: the Potency result in assay [1], in assay [2], in assay [3] and in assay [4] was “inactive” each time.
Consider `O=C(O)[C@H]1O[C@H](Oc2cc3oc(-c4ccccc4)cc(=O)c3c(O)c2O)[C@H](O)[C@@H](O)[C@H]1O`, for which the Potency entry in assay [1], in assay [2], in assay [3] and in assay [4] was “inactive” each time.
For `C[C@@H]1[C@H]2[C@@H](O[C@@H]3O[C@H](CO)[C@@H](O)[C@H](O)[C@H]3O)OC=C(C(=O)O)[C@H]2C[C@@H]1O`, the Potency result in assay [1], in assay [2], in assay [3] and in assay [4] was “inactive” in each case.
Consider `O[C@@H]1COC2[C@@H](O)CO[C@@H]21` (stereo not given in full), for which the Potency entry in assay [1], in assay [2], in assay [3] and in assay [4] was “inactive” each time.
With `COc1ccc2c(c1)C(=O)CC(c1ccc(OC)c(OC)c1)O2` (stereo not given), the Potency result in assay [1], in assay [2], in assay [3] and in assay [4] was “inactive” in each case.
With `CC(=O)[C@@]1(O)CCC2C3CC[C@H]4C[C@@H](O)CC[C@]4(C)C3CC[C@@]21C` (stereo not given in full), the Potency result in assay [1], in assay [2], in assay [3] and in assay [4] was “inactive” each time.
As to `CCOC(=O)Cc1ccccc1`, the Potency result in assay [1], in assay [2], in assay [3] and in assay [4] was “inactive” throughout.
On to `C=C[C@H]1[C@H](O[C@@H]2O[C@H](CO)[C@@H](O)[C@H](O)[C@H]2O)OC=C2C(=O)OCC[C@]21O`, for which the Potency result in assay [1], in assay [2], in assay [3] and in assay [4] was “inactive” each time.
For `CCCCCCCCCCOC(C)=O`, the Potency result in assay [1], in assay [2], in assay [3] and in assay [4] was “inactive” throughout.
Regarding `CC(C)=CCC/C(C)=C/CC/C(C)=C/CCC1(C)CCc2cc(O)ccc2O1` (stereo not given), the Potency result in assay [1], in assay [2], in assay [3] and in assay [4] was “inactive” each time.
As to `NC1C(O)OC(CO)[C@@H](O)[C@@H]1O[C@H]1O[C@@H](C(=O)O)C(O)C(O)C1O` (stereo not given in full), the Potency entry in assay [1], in assay [2], in assay [3] and in assay [4] was “inactive” throughout.
Regarding `CC1(C)CC(=O)c2cc(O)ccc2O1`, the Potency entry in assay [1], in assay [2], in assay [3] and in assay [4] was “inactive” each time.
Regarding `COc1cc(-c2ccccc2)nc2ccccc12`, the Potency result in assay [1], in assay [2], in assay [3] and in assay [4] was “inactive” each time.
Take `CC(=O)Nc1nc(C)c(-c2ccc(Cl)c(S(=O)(=O)NCCO)c2)s1`: the Potency in assay [1] is 2430 nM (active); in assay [2] it was 1370 nM (active); in assay [3] it was 685 nM (active); in assay [4], 544 nM (active).
As for `ClC1=C(Cl)[C@]2(Cl)[C@@H]3[C@@H](Cl)[C@H]4O[C@H]4[C@@H]3C1(Cl)C2(Cl)Cl`, the Potency entry in assay [1], in assay [2], in assay [3] and in assay [4] was “inactive” in each case.
Consider `c1csc(-c2ccc(-c3cccs3)s2)c1`, for which the Potency result in assay [1], in assay [2], in assay [3] and in assay [4] was “inactive” throughout.
As for `CCCCC[C@H](O)/C=C/[C@H]1OC(O)C[C@H](O)[C@@H]1C/C=C\CC(=O)O` (stereo not given in full), the results for the activity change, negative = inhibition in assay [1] and in assay [4] were -6.19% [at 0.757 µM] and 5.45% [at 0.757 µM], respectively. The activity change, negative = reduced viability in assay [2] is 12.3% [at 0.757 µM]. In addition, the activity change, negative = lower viability in assay [3] is -0.195% [at 0.757 µM].
For `O=C(Nc1cccc(C(F)(F)F)c1)Nc1cc(S(=O)(=O)NC2CC2)ccc1-c1ccsc1`, the Potency result in assay [1], in assay [2], in assay [3] and in assay [4] was “inactive” in each case.
In the case of `CC(C)NC(=O)NCCCCCCS(C)=O` (stereo not given), the Potency result in assay [1], in assay [2], in assay [3] and in assay [4] was “inactive” in each case.
Regarding `Cc1cc(=O)c2c(O)c3c(O)cc(O)c4c5c(O)cc(O)c6c(O)c7c(=O)cc(C)c8c1c2c(c34)c(c65)c78`, the Potency entry in assay [1], in assay [2], in assay [3] and in assay [4] was “inactive” in each case.
Consider `CC1=CCC(=C(C)C)CC1`, for which the Potency entry in assay [1], in assay [2], in assay [3] and in assay [4] was “inactive” throughout.
In the case of `O=c1c2c(O)cc(O)cc2oc2c(O)ccc(O[C@H]3O[C@@H](CO)[C@H](O)[C@@H](O)[C@@H]3O)c12`, the Potency result in assay [1], in assay [2], in assay [3] and in assay [4] was “inactive” each time.
Take `CCN1C[C@]2(COC)CC[C@H](O)[C@@]34C5C[C@@H]6[C@@H](OC)C[C@@](O)(C5[C@H]6O)[C@](O)([C@@H](OC)C23)[C@@H]14` (stereo not given in full): the Potency result in assay [1], in assay [2], in assay [3] and in assay [4] was “inactive” in each case.
`O=C(O)CCc1ccccc1`: the Potency result in assay [1], in assay [2], in assay [3] and in assay [4] was “inactive” each time.
